The panel holds about 83,000 compounds, 20% with a hit somewhere; the sample as a whole holds those more often.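 Treatment: one concentration, 48 hours, 96-well format. Scoring: percent growth, with anything below 10 considered active.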 Unmarked numbers belong to inactive results. Activity calls are given as the source filed them.
What was measured:
Test in all cases: NCI-60 one-dose screen, 48 h (100 = growth as untreated, 0 = no growth, -100 = all killed)
Settings in all cases: 10 µM unless noted
[1] = system: NCI-H226 lung
[2] = system: NCI-H322M lung
[3] = system: HOP-62 NSCLC
[4] = system: NCI-H460 lung
[5] = system: HOP-92 NSCLC
[6] = system: NCI-H522 lung
[7] = system: A549/ATCC NSCLC
[8] = system: 786-0 renal
[9] = system: COLO 205 colon
[10] = system: DU-145 prostate
[11] = system: K-562 leukemia
[12] = system: MALME-3M melanoma
[13] = system: MDA-MB-231 breast
[14] = system: RXF 393 renal
[15] = system: SF-268 CNS
[16] = system: SF-295 CNS
[17] = system: SF-539 CNS
[18] = system: UACC-257 melanoma
[19] = system: M14 melanoma

Row | SMILES | growth [1] | growth [2] | growth [3] | growth [4] | growth [5] | growth [6] | growth [7] | growth [8] | growth [9] | growth [10] | growth [11] | growth [12] | growth [13] | growth [14] | growth [15] | growth [16] | growth [17] | growth [18] | growth [19]
1 | Cc1nc2sccn2c1-c1nnc(SCC(C)C)o1 | 62% | 82.1% | 95.2% | 97% | 64.4% | 71.5% | 91.3% | 82.3% | 106% | 99.1% | 52.7% | 97.8% | 87.1% | 104% | 88.5% | 86.1% | 93.3% | 98.7% | 99.9%
2 | Cc1nn(-c2ccccc2)c2nc(C)n(CC(=O)N/N=C/c3ccccc3O)c(=O)c12 | 21.6% | 29.4% | 31.3% | 4.76% (active) | 62.5% | 6.39% (active) | 26.2% | 18.5% | 16.8% | 48.9% | 18.4% | 47.4% | 34.2% | 25.9% | 47.6% | 23.6% | 21.8% | 2.59% (active) | 2.09% (active)
3 | C=CCSc1nnc(-c2ccc(-c3nc4ccc(Cl)cc4[nH]3)cc2)o1 | 103% | 86.7% | 39.9% | 38.1% | 81.8% | 29.8% | 60.3% | 76.4% | 55.7% | 85% | 19.5% | 39.3% | 41.2% | 53.1% | 75.7% | 58.2% | 56.3% | 68.2% | 28.7%
4 | N#CCc1nnc(NC(=O)c2ccc(-n3c(=O)[nH]c4ccccc4c3=O)cc2)s1 | 106% | 101% | 101% | 100% | 98.1% | 89.3% | 105% | 106% | 105% | 128% | 101% | 95.3% | 95.5% | 112% | 115% | 93.6% | 97.9% | 104% | 108%
5 | O=c1ccc(Cn2c(C(F)(F)F)cc3c(Cl)ncnc32)c[nH]1 | 116% | 67.2% | 94.7% | 32.5% | 78.6% | -77.1% (active) | 105% | 102% | 62.6% | 86.3% | 3.37% (active) | 91.4% | 52.6% | 86.5% | -22.9% (active) | 97.6% | 87.4% | 24% | -51.5% (active)
6 | C[C@@H](Nc1c(C#N)cnc2ccc(-c3cnc4[nH]ncc4c3)cc12)c1ccccc1 | -1.92% (active) | -2.29% (active) | 35.4% | 15.4% | -11.3% (active) | 13.1% | 5.68% (active) | 11% | 84.2% | 12.3% | 22.4% | -2.53% (active) | 9.96% (active) | -15.1% (active) | 25.7% | -0.0923% (active) | 7.78% (active) | 32.5% | 29.9%
7 | Cn1cc(-c2cc(N)n3nc(-c4c[nH]c5ccc(Cl)cc45)cc3n2)c2cc(Br)cnc21 | -12.5% (active) | 32.3% | -22.4% (active) | -58% (active) | -76.8% (active) | -71% (active) | -64.9% (active) | -93.7% (active) | -91.6% (active) | -71.6% (active) | -63.7% (active) | -79.1% (active) | -73.4% (active) | -70.4% (active) | 9.71% (active) | -50.9% (active) | -91.1% (active) | -55% (active) | -92.4% (active)
8 | Clc1ccc(Nc2nnc(-c3c[nH]c4ccccc34)o2)cc1 | 66.7% | 91.3% | 67.8% | 83% | 70.9% | 24.2% | 68.6% | 90.1% | 116% | 91% | 32% | 78.8% | 65.1% | 90.2% | 68.6% | 68.6% | 66.5% | 84.4% | 80.9%
9 | Cc1ccc(C(=O)Nc2cc(-n3cnc(F)c3)cc(C(F)(F)F)c2)cc1C#Cc1cnc2cccnn12 | 44.4% | 97.9% | 85.7% | 70.5% | 57.5% | 64.6% | 66.5% | 53.3% | 68.5% | 80.9% | -9.19% (active) | -3.1% (active) | 49.2% | 57.9% | 91.6% | 63.9% | 3.39% (active) | 58% | 17.7%
10 | O=C(N=Nc1c(O)[nH]c2ccc(Br)cc12)c1ccc2nc(-c3ccc(Cl)cc3)[nH]c2c1 | 16.6% | 6.48% (active) | -55.9% (active) | -19.4% (active) | -9.49% (active) | -47.2% (active) | 14.9% | -73.7% (active) | -36.1% (active) | -4.97% (active) | 10% | -34.7% (active) | -89.5% (active) | -42.3% (active) | -16.2% (active) | -62.8% (active) | -100% (active) | 46% | -3.86% (active)
11 | CCN1C(=O)N(CC)C2NNC(Sc3c(C(=O)O)c4ccccc4n(CC(C)C)c3=O)=NC21 (stereo not drawn) | 51.2% | 56.2% | 34.1% | -1.23% (active) | 80.8% | -32.3% (active) | 20.9% | 26.9% | -21.4% (active) | 20% | 5.86% (active) | 48.1% | 15.9% | 81.8% | 55.7% | -14.8% (active) | -29% (active) | 50.3% | 22.4%
12 | O=C1Nc2ccccc2/C1=C/C(=O)c1cc2ccccc2oc1=O | 93.7% | 102% | 101% | 108% | 119% | -34.9% (active) | 106% | 117% | -15.4% (active) | 97.3% | 14.5% | 10.9% | 97.6% | 91.4% | 105% | 97.8% | 102% | 104% | 101%

From PubChem BioAssay (NCI)
